A selection: hits, their analogues and other compounds. The true share with any hit is near 21%.
TDP1 cell noCPT = qHTS for Inhibitors of human tyrosyl-DNA phosphodiesterase 1 (TDP1): qHTS in cells in absence of CPT. DT40 Tdp1-/- hTDP1 cells, no CPT, ATP luminescence, 48 h. Potency, µM (doses to about 46.2 µM), for inactives: at the top dose activity change, negative = growth inhibition, usual class: inhibitors. actives 15% (n = 420,000). AID 686978, 2013; also: potency is read from the fitted curve at half-maximal effect; nearly all actives have a fitted effect of over 55% in size
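Cells were dispensed at 400 per well, compounds added by pin tool, plates incubated ≥48 hr at 37 °C, then CellTiter-Glo added for 30 min at room temperature before luminescence reading. Line: DT40 Tdp1-/- complemented with hTDP1; camptothecin omitted.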
ELG1 repair inh = inhibitors of ELG1-dependent DNA repair in HEK293T cells; HEK293T ELG1-luciferase reporter, luminescence, 16 h; DNA damage induced by 5-fluorouridine; Potency, µM (top dose mostly 46.1 µM), inactives show top-dose activity change, negative = inhibition, actives largely listed as inhibitors; actives 2.3% (n = 330,000); AID 504467; also: potency is read from the fitted curve at half-maximal effect; nearly all actives have a fitted effect of over 55% in size
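5-Fluorouridine DNA damage + compound/DMSO, 2,000 cells/well, 16 h, 37 °C/5% CO2. ONE-Glo, 30 min RT, luminescence. Readout = decrease in reporter signal.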
Gal4-VP16 FLuc = counter-screen for ROR gamma inhibitors: Gal4-VP16 reporter; Potency, µM (series often up to 53.6 µM), without a hit: at the highest dose activity, negative = inhibition, usual class: inhibitors; actives 3.5% (n = 310,000); Drosophila S2 Gal4-VP16 UAS-luciferase, luminescence, 20 h; AID 2546;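 also: Gal4-VP16 expression switched on by copper sulfate through the metallothionein promoter; potency is read from the fitted curve at half-maximal effect; nearly all actives have a fitted effect of over 50% in size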
IL-1B inflam inh = inflammasome signaling inhibition, IL-1 beta readout. THP-1 LPS/ATP IL-1B secretion, AlphaLISA, 16 h; stronger effect = lower value. activity change, % at 57.5 µM. actives 4.7% (n = 360,000). AID 743279; in the data active = activity change below about -50%; inconclusive = mostly about -30% to -49%
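Secreted IL-1B measured by AlphaLISA bead assay after 16 h compound exposure of THP-1 cells; compounds (final up to 57.5 uM) added 1 h before LPS (250 ng/mL) and ATP (1.25 mM) stimulation; lower signal means less secretion.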
TDP1 cell CPT = growth inhibition of DT40 Tdp1-/-;hTDP1 cells with camptothecin (screen for TDP1 inhibitors); Potency, µM (highest dose often 46.2 µM), for inactives: at the highest dose activity change, negative = growth inhibition, hits mostly inhibitors; chicken DT40 Tdp1-/-;hTDP1 cells + 20 nM CPT, ATP luminescence, 48 h; actives 12% (n = 420,000); also: potency is read from the fitted curve at half-maximal effect; nearly all actives have a fitted effect of over 55% in size
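Chicken DT40 Tdp1-/- cells complemented with human TDP1, 400 cells/well, exposed to compounds plus 20 nM camptothecin for at least 48 h at 37 C; viability read as ATP content by CellTiter-Glo luminescence.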
RORgamma inh = ROR gamma (mouse) transcription inhibition | Potency, µM (top dose mostly 53.6 µM), without a hit: at the top dose activity change, negative = inhibition, actives largely listed as inhibitors | P51450 | actives 5.4% (n = 310,000) | Drosophila S2 Gal4-RORgamma UAS-luciferase reporter, 20 h | AID 2551; also: potency is read from the fitted curve at half-maximal effect; nearly all actives have a fitted effect of over 60% in size
Target sequence (P51450 whole entry, looked up, the tested form may be a part): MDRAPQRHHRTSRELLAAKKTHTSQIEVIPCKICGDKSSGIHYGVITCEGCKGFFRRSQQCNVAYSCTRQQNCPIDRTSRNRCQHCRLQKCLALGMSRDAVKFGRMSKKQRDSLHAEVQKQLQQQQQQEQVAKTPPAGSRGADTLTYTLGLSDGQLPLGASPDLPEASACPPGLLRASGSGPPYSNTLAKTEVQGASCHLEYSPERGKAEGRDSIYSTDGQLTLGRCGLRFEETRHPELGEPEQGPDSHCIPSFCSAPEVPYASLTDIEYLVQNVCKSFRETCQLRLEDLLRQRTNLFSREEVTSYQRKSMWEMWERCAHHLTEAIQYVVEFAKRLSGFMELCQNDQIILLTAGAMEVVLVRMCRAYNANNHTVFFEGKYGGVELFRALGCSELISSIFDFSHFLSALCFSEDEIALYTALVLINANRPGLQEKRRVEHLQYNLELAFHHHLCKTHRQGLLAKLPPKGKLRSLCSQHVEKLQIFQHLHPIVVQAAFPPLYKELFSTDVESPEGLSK
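ROR gamma transcriptional activity was tracked as Gal4-UAS luciferase output in stably transfected Drosophila Schneider cells, with compound added 1 hr before 700 uM copper sulfate induction and a 20 hr ambient-temperature incubation.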
* = called active by the depositor; ? = inconclusive; . = no result shown; [ ] = another dose, or the depositor's remark. Unless noted, calls follow the shape of the dose curve; as a rule, active = well fitted curve in the direction sought with a large enough effect; inconclusive = small, poorly fitted or top-dose-only effect, or another doubt; inactive = no such curve, though single readings can be large; an effect the other way counts as inactive or inconclusive. % is scaled to controls: 0 for no effect and ±100 for the full control effect.

SMILES	TDP1 cell noCPT	ELG1 repair inh	Gal4-VP16 FLuc	IL-1B inflam inh	TDP1 cell CPT	RORgamma inh
COc1ccc(-c2cc3nc(C)c(CCC(=O)NCCc4ccc(Cl)cc4)c(C)n3n2)c(OC)c1	29.1µM*	.	.	.	13µM*	.
COc1ccc(C2OC34CCCCC3C(C#N)(C#N)C2(C#N)C(=N)O4)cc1 (stereo not drawn)	7.31µM*	-4.2%	3.3%	19.2	5.8µM*	-1.2%
O=C(Nc1ncccn1)C1=C(O)c2ccccc2S(=O)(=O)N1Cc1ccccc1	4.7%	-10.2%	3.0%	-1.7	-9.5%	-1.6%
CCc1ccc(CNC(=O)C2CCN(c3nnc(-n4c(C)ccc4C)s3)CC2)cc1	8.2µM*	.	.	.	?	.
Cc1nn2c(=O)cc(COC(=O)c3ccccc3NC(=O)c3ccccc3C)nc2s1	-2.1%	.	.	.	3.1%	.
O=c1[nH]c(CN2CCN(c3ncccn3)CC2)nc2c(Br)cc(Br)cc12	4.5%	-2.1%	-5.2%	2.1	4.3%	-7.0%
CC(C)C(=O)N(Cc1ccc(F)cc1)Cc1nc2ccccc2c(=O)[nH]1	?	-1.9%	-24.2%	8.2	?	11.2µM*
CC(=O)c1ccc(Nc2ccc(-c3ccccc3C)nn2)cc1	-12.6%	?	-1.7%	-18.9	?	0.3%
Cc1cc(C(=O)N2CCN(c3cccc(C)c3C)CC2)c2c(C)nn(-c3ccccc3)c2n1	7.31µM*	.	.	.	?	.
CC(=O)Nc1ccccc1C(=O)N1CC2(C)CC1CC(C)(C)C2 (stereo not drawn)	-1.0%	3.4%	-10.5%	9.2	-5.0%	-12.2%
CC(Sc1nnc(-c2cccnc2)n1-c1ccccc1)C(=O)NCc1ccc2c(c1)OCO2 (stereo not drawn)	-5.1%	?	-0.4%	2.2	-8.5%	34.5%
O=C(N/N=C/c1cc2ccccc2nc1Cl)c1ccncc1	4.61µM*	-12.9%	-2.9%	101.7	2.59µM*	-35.5%
COc1ccccc1N1CCN(C(=O)Cn2nc3n(C)c4ccccc4n3c(=O)c2=O)CC1	.	9.2%	5.4%	.	.	-19.7%
O=C(NCc1ccccn1)Nc1ccc(Br)cc1Cl	-15.2%	?	-1.7%	?	-27.9%	36.7%
CCN(C(=O)COC(=O)c1c(-c2ccccc2)noc1C)c1c(N)n(Cc2ccccc2)c(=O)[nH]c1=O	-10.8%	1.6%	-10.1%	-0.7	-19.4%	-3.3%
CC(=O)N1CCCN(Cc2cn(-c3cc(C)ccc3C)nc2-c2ccccc2)CC1	?	-6.8%	-4.8%	21.8	18.4µM*	-23.6%
CN(C)c1ccc(CNC(=O)C2(C)Cc3c(-c4ccc(N(C)C)cc4)ccnc3O2)cc1 (stereo not drawn)	18.4µM*	.	.	-19.0	?	.
Cc1ccc(NC(=O)CCc2nc3cccnc3n2-c2ccccc2)cc1Cl	16.4µM*	.	.	.	16.4µM*	.
COC(=O)NC(c1cccc(C)c1)[C@@]1(C(=O)OC)CCCC1=O (stereo partly drawn)	.	.	-2.2%[10 µM]	.	.	-21.7%[10 µM]
CCOC(=O)CN(C(=O)CSc1nnnn1C)c1ccccc1	-6.4%	16.7%	.	31.9	4.9%	.
Cc1nc(NC(=O)COC(=O)C2CC3CCCC(C2)C3=O)c(Cl)cc1Cl (stereo not drawn)	0.6%	7.0%	.	4.0	-19.8%	.
Cc1ccc(C(=O)NCc2ccc(N(C)C)cc2)cc1NC(=O)c1nsc2ccccc12	16.4µM*	.	.	.	?	.
COc1cc(OC)cc(C(=O)N2CCCc3ccccc32)c1	?	?	-7.8%	-23.6	16.4µM*	-1.7%
CC(=O)Nc1ccc(CNc2nc3cc(-c4ccccc4C)sc3c(=O)n2C)cc1	?	.	.	-0.5	?	.
COc1ccccc1-c1nnc(SCC(=O)Nc2ccc(N3CCOCC3)cc2)n1C	-6.7%	?	.	3.5	5.4%	.
SMILES	TDP1 cell noCPT	ELG1 repair inh	Gal4-VP16 FLuc	IL-1B inflam inh	TDP1 cell CPT	RORgamma inh
Cc1cccc(C)c1OCC(=O)N1CCc2ccccc2C1	?	?	1.6%	-81.9*	?	-7.9%
COC(=O)c1cc2sccc2n1Cc1ccc(F)cc1Cl	-21.3%	.	.	.	-23.7%	.
COc1c(O[C@@H]2O[C@H](CO)[C@@H](O)[C@H](O)[C@H]2O)cc2c(c1OC)-c1ccc(SC)c(=O)cc1[C@@H](NC(C)=O)CC2	-0.9%[21.1 µM]	.	.	.	12.4%[21.1 µM]	.
O=C(Nc1cccc2ccccc12)c1csc([C@@H]2O[C@H](CO)[C@H](O)[C@H](O)[C@H]2O)n1	-4.7%	.	.	2.5	-8.4%	.
COc1ccc(/C=C\C(=O)O[C@@H]2C(O)C(O[C@@H]3OC(C)[C@H](O[C@@H]4OCC(O[C@H]5O[C@H](CO)[C@@H](O)C(O)C5O)C(O)C4O)C(O)C3O)[C@H](OC(=O)[C@]34CCC(C)(C)C[C@@H]3C3=CCC5[C@@]6(C)CC(O)C(O[C@@H]7OC(CO)C(O)[C@H](O)[C@H]7O)[C@@](C)(C(=O)O)C6CC[C@@]5(C)[C@]3(CO)CC4)O[C@H]2C)cc1 (stereo partly drawn)	5.17µM*	?	.	-97.2*	3.66µM*	.
CCOc1ccc(Nc2cc(C)nc(N3CCOCC3)n2)cc1	?	-10.5%	-4.5%	1.7	-25.1%	22.6%
COc1ccccc1Nc1c2c(nc3ccccc13)CCC2	16.4µM*	?	-0.3%	5.0	18.4µM*	1.8%
O=c1c(-c2ccc(Cl)cc2)nc2cnc(N3CCOCC3)nc2n1C[C@H]1CCCO1	10.5%	.	5.9%	.	3.1%	-5.5%
CCCN(C(=O)CCNC(=O)c1ccc(Cl)cc1)c1c(N)n(Cc2ccccc2)c(=O)[nH]c1=O	-6.1%	9.6%	.	-5.6	-18.3%	.
Cc1cccc(NC(=O)N2CCC(N3CCN(Cc4ccccc4)C(=O)C3=O)CC2)c1C	12.4%	.	.	.	-21.3%	.
O=C(c1cnccn1)N1CCC2(CCCN(Cc3ccncc3)C2)CC1	-1.4%	.	-6.9%	.	11.0%	-24.4%
Cc1ccc(-n2nc3c(N4CCC(C(=O)NC5CCCCC5)CC4)nnc(C)c3c2C)cc1	11.6µM*	.	.	.	?	.
CC1=C(C(=O)OCC2CCCO2)C(c2cccc(C(F)(F)F)c2)C2=C(CC(c3ccco3)CC2=O)N1 (stereo not drawn)	?	?	-1.0%	-53.1*	?	?
Cn1nc(-c2ccccc2F)c2cc(C(=O)NCc3cccc(Cl)c3)sc21	?	.	.	.	14.6µM*	.
Cc1ccc(S(=O)(=O)N2CCOCC2)cc1C(=O)N1CC(C)OC(C)C1 (stereo not drawn)	-14.5%	13.8%	.	-0.1	-10.2%	.
Cc1ccc(C2(C)NC(=O)N(CC(=O)N3CCN(S(=O)(=O)c4ccc(Cl)s4)CC3)C2=O)cc1 (stereo not drawn)	?	?	.	-5.6	20.6µM*	.
CCOC(=O)C1(C)CCCN(C(=O)c2ccc3c(c2)CCO3)C1 (stereo not drawn)	-10.6%	.	.	14.7	-15.5%	.

Source: PubChem BioAssay
